# Target: AgAbp1
# Assay: SPOT peptide array binding signal intensity (averaged, normalized) (arbitrary units (background-subtracted, floor 0; scale differs between SH3 domains)); higher = stronger binding of the SH3 domain to the peptide
# Method in brief: (§1)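 GST-SH3 fusions from four yeast species, purified on glutathione Sepharose, were incubated at 10 μg/ml overnight at 4°C on membranes of synthetic 15-mer peptides in which cysteines were replaced with serines. Binding signal is the normalized, background-subtracted spot intensity averaged over replicates, in domain-specific arbitrary units.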
row,Binder,SPOT peptide array binding signal intensity
1,TIRRRAPLSLLESHT,77

# Target: AgBbc1
# Assay: as above
# Method in brief: as §1
row,Binder,SPOT peptide array binding signal intensity
1,TIRRRAPLSLLESHT,20

# Target: AgBem1-D1
# Assay: as above
# Method in brief: as §1
row,Binder,SPOT peptide array binding signal intensity
1,TIRRRAPLSLLESHT,46.5

# Target: AgBzz1-D1
# Assay: as above
# Method in brief: as §1
row,Binder,SPOT peptide array binding signal intensity
1,TIRRRAPLSLLESHT,46

# Target: AgBzz1-D2
# Assay: as above
# Method in brief: as §1
row,Binder,SPOT peptide array binding signal intensity
1,TIRRRAPLSLLESHT,39

# Target: AgCyk3
# Assay: as above
# Method in brief: as §1
row,Binder,SPOT peptide array binding signal intensity
1,TIRRRAPLSLLESHT,1

# Target: AgFus1
# Assay: as above
# Method in brief: as §1
row,Binder,SPOT peptide array binding signal intensity
1,TIRRRAPLSLLESHT,895

# Target: AgHof1
# Assay: as above
# Method in brief: as §1
row,Binder,SPOT peptide array binding signal intensity
1,TIRRRAPLSLLESHT,47

# Target: AgHse1
# Assay: as above
# Method in brief: as §1
row,Binder,SPOT peptide array binding signal intensity
1,TIRRRAPLSLLESHT,730

# Target: AgLsb1
# Assay: as above
# Method in brief: as §1
row,Binder,SPOT peptide array binding signal intensity
1,TIRRRAPLSLLESHT,3.5

# Target: AgLsb4
# Assay: as above
# Method in brief: as §1
row,Binder,SPOT peptide array binding signal intensity
1,TIRRRAPLSLLESHT,99.5

# Target: AgMyo5
# Assay: as above
# Method in brief: as §1
row,Binder,SPOT peptide array binding signal intensity
1,TIRRRAPLSLLESHT,≤ 0

# Target: AgNbp2
# Assay: as above
# Method in brief: as §1
row,Binder,SPOT peptide array binding signal intensity
1,TIRRRAPLSLLESHT,397

# Target: AgRvs167
# Assay: as above
# Method in brief: as §1
row,Binder,SPOT peptide array binding signal intensity
1,TIRRRAPLSLLESHT,3

# Target: AgSho1
# Assay: as above
# Method in brief: as §1
row,Binder,SPOT peptide array binding signal intensity
1,TIRRRAPLSLLESHT,36

# Target: AgSla1-D1-D2
# Assay: as above
# Method in brief: as §1
row,Binder,SPOT peptide array binding signal intensity
1,TIRRRAPLSLLESHT,32

# Target: AgSla1-D3
# Assay: as above
# Method in brief: as §1
row,Binder,SPOT peptide array binding signal intensity
1,TIRRRAPLSLLESHT,11.5

# Target: CaAbp1-D1
# Assay: as above
# Method in brief: as §1
row,Binder,SPOT peptide array binding signal intensity
1,TIRRRAPLSLLESHT,475

# Target: CaAbp1-D2
# Assay: as above
# Method in brief: as §1
row,Binder,SPOT peptide array binding signal intensity
1,TIRRRAPLSLLESHT,324

# Target: CaBbc1
# Assay: as above
# Method in brief: as §1
row,Binder,SPOT peptide array binding signal intensity
1,TIRRRAPLSLLESHT,133

# Target: CaBem1-D1
# Assay: as above
# Method in brief: as §1
row,Binder,SPOT peptide array binding signal intensity
1,TIRRRAPLSLLESHT,21.5

# Target: CaBzz1-D1
# Assay: as above
# Method in brief: as §1
row,Binder,SPOT peptide array binding signal intensity
1,TIRRRAPLSLLESHT,40

# Target: CaBzz1-D2
# Assay: as above
# Method in brief: as §1
row,Binder,SPOT peptide array binding signal intensity
1,TIRRRAPLSLLESHT,58.8

# Target: CaCyk3
# Assay: as above
# Method in brief: as §1
row,Binder,SPOT peptide array binding signal intensity
1,TIRRRAPLSLLESHT,11.5

# Target: CaFus1
# Assay: as above
# Method in brief: as §1
row,Binder,SPOT peptide array binding signal intensity
1,TIRRRAPLSLLESHT,1540

# Target: CaHof1
# Assay: as above
# Method in brief: as §1
row,Binder,SPOT peptide array binding signal intensity
1,TIRRRAPLSLLESHT,0.5

# Target: CaHse1
# Assay: as above
# Method in brief: as §1
row,Binder,SPOT peptide array binding signal intensity
1,TIRRRAPLSLLESHT,47.5

# Target: CaLsb1
# Assay: as above
# Method in brief: as §1
row,Binder,SPOT peptide array binding signal intensity
1,TIRRRAPLSLLESHT,0.5

# Target: CaLsb4
# Assay: as above
# Method in brief: as §1
row,Binder,SPOT peptide array binding signal intensity
1,TIRRRAPLSLLESHT,130

# Target: CaMyo5
# Assay: as above
# Method in brief: as §1
row,Binder,SPOT peptide array binding signal intensity
1,TIRRRAPLSLLESHT,≤ 0

# Target: CaNbp2
# Assay: as above
# Method in brief: as §1
row,Binder,SPOT peptide array binding signal intensity
1,TIRRRAPLSLLESHT,3410

# Target: CaRvs167
# Assay: as above
# Method in brief: as §1
row,Binder,SPOT peptide array binding signal intensity
1,TIRRRAPLSLLESHT,19.3

# Target: CaRvs167-3
# Assay: as above
# Method in brief: as §1
row,Binder,SPOT peptide array binding signal intensity
1,TIRRRAPLSLLESHT,28.2

# Target: CaSho1
# Assay: as above
# Method in brief: as §1
row,Binder,SPOT peptide array binding signal intensity
1,TIRRRAPLSLLESHT,608

# Target: CaSla1-D1-D2
# Assay: as above
# Method in brief: as §1
row,Binder,SPOT peptide array binding signal intensity
1,TIRRRAPLSLLESHT,133

# Target: CaSla1-D3
# Assay: as above
# Method in brief: as §1
row,Binder,SPOT peptide array binding signal intensity
1,TIRRRAPLSLLESHT,≤ 0

# Target: ScAbp1
# Assay: as above
# Method in brief: as §1
row,Binder,SPOT peptide array binding signal intensity
1,TIRRRAPLSLLESHT,97

# Target: ScBbc1
# Assay: as above
# Method in brief: as §1
row,Binder,SPOT peptide array binding signal intensity
1,TIRRRAPLSLLESHT,16.5

# Target: ScBem1-D1
# Assay: as above
# Method in brief: as §1
row,Binder,SPOT peptide array binding signal intensity
1,TIRRRAPLSLLESHT,22.5

# Target: ScBzz1-D1
# Assay: as above
# Method in brief: as §1
row,Binder,SPOT peptide array binding signal intensity
1,TIRRRAPLSLLESHT,11.5

# Target: ScBzz1-D2
# Assay: as above
# Method in brief: as §1
row,Binder,SPOT peptide array binding signal intensity
1,TIRRRAPLSLLESHT,29.5

# Target: ScCyk3
# Assay: as above
# Method in brief: as §1
row,Binder,SPOT peptide array binding signal intensity
1,TIRRRAPLSLLESHT,57.5

# Target: ScFus1
# Assay: as above
# Method in brief: as §1
row,Binder,SPOT peptide array binding signal intensity
1,TIRRRAPLSLLESHT,731

# Target: ScHof1
# Assay: as above
# Method in brief: as §1
row,Binder,SPOT peptide array binding signal intensity
1,TIRRRAPLSLLESHT,3.5

# Target: ScHse1
# Assay: as above
# Method in brief: as §1
row,Binder,SPOT peptide array binding signal intensity
1,TIRRRAPLSLLESHT,2020

# Target: ScLsb1
# Assay: as above
# Method in brief: as §1
row,Binder,SPOT peptide array binding signal intensity
1,TIRRRAPLSLLESHT,2

# Target: ScLsb2
# Assay: as above
# Method in brief: as §1
row,Binder,SPOT peptide array binding signal intensity
1,TIRRRAPLSLLESHT,≤ 0

# Target: ScLsb3
# Assay: as above
# Method in brief: as §1
row,Binder,SPOT peptide array binding signal intensity
1,TIRRRAPLSLLESHT,272

# Target: ScLsb4
# Assay: as above
# Method in brief: as §1
row,Binder,SPOT peptide array binding signal intensity
1,TIRRRAPLSLLESHT,8

# Target: ScMyo3
# Assay: as above
# Method in brief: as §1
row,Binder,SPOT peptide array binding signal intensity
1,TIRRRAPLSLLESHT,≤ 0

# Target: ScMyo5
# Assay: as above
# Method in brief: as §1
row,Binder,SPOT peptide array binding signal intensity
1,TIRRRAPLSLLESHT,1

# Target: ScNbp2
# Assay: as above
# Method in brief: as §1
row,Binder,SPOT peptide array binding signal intensity
1,TIRRRAPLSLLESHT,1320

# Target: ScPex13
# Assay: as above
# Method in brief: as §1
row,Binder,SPOT peptide array binding signal intensity
1,TIRRRAPLSLLESHT,1

# Target: ScRvs167
# Assay: as above
# Method in brief: as §1
row,Binder,SPOT peptide array binding signal intensity
1,TIRRRAPLSLLESHT,48.5

# Target: ScSho1
# Assay: as above
# Method in brief: as §1
row,Binder,SPOT peptide array binding signal intensity
1,TIRRRAPLSLLESHT,1070

# Target: ScSla1-D1-D2
# Assay: as above
# Method in brief: as §1
row,Binder,SPOT peptide array binding signal intensity
1,TIRRRAPLSLLESHT,337

# Target: ScSla1-D3
# Assay: as above
# Method in brief: as §1
row,Binder,SPOT peptide array binding signal intensity
1,TIRRRAPLSLLESHT,0.5

# Target: SpAbp1-D1
# Assay: as above
# Method in brief: as §1
row,Binder,SPOT peptide array binding signal intensity
1,TIRRRAPLSLLESHT,508

# Target: SpBbc1
# Assay: as above
# Method in brief: as §1
row,Binder,SPOT peptide array binding signal intensity
1,TIRRRAPLSLLESHT,1

# Target: SpBzz1-D1
# Assay: as above
# Method in brief: as §1
row,Binder,SPOT peptide array binding signal intensity
1,TIRRRAPLSLLESHT,106

# Target: SpBzz1-D2
# Assay: as above
# Method in brief: as §1
row,Binder,SPOT peptide array binding signal intensity
1,TIRRRAPLSLLESHT,≤ 0

# Target: SpCyk3
# Assay: as above
# Method in brief: as §1
row,Binder,SPOT peptide array binding signal intensity
1,TIRRRAPLSLLESHT,2

# Target: SpHof1
# Assay: as above
# Method in brief: as §1
row,Binder,SPOT peptide array binding signal intensity
1,TIRRRAPLSLLESHT,148

# Target: SpHof1-2
# Assay: as above
# Method in brief: as §1
row,Binder,SPOT peptide array binding signal intensity
1,TIRRRAPLSLLESHT,3.5

# Target: SpHof1-3
# Assay: as above
# Method in brief: as §1
row,Binder,SPOT peptide array binding signal intensity
1,TIRRRAPLSLLESHT,504

# Target: SpHse1
# Assay: as above
# Method in brief: as §1
row,Binder,SPOT peptide array binding signal intensity
1,TIRRRAPLSLLESHT,598

# Target: SpLsb1
# Assay: as above
# Method in brief: as §1
row,Binder,SPOT peptide array binding signal intensity
1,TIRRRAPLSLLESHT,3

# Target: SpLsb4
# Assay: as above
# Method in brief: as §1
row,Binder,SPOT peptide array binding signal intensity
1,TIRRRAPLSLLESHT,135

# Target: SpMyo1
# Assay: as above
# Method in brief: as §1
row,Binder,SPOT peptide array binding signal intensity
1,TIRRRAPLSLLESHT,≤ 0

# Target: SpNbp2
# Assay: as above
# Method in brief: as §1
row,Binder,SPOT peptide array binding signal intensity
1,TIRRRAPLSLLESHT,350

# Target: SpPex13
# Assay: as above
# Method in brief: as §1
row,Binder,SPOT peptide array binding signal intensity
1,TIRRRAPLSLLESHT,7

# Target: SpRvs167
# Assay: as above
# Method in brief: as §1
row,Binder,SPOT peptide array binding signal intensity
1,TIRRRAPLSLLESHT,6.33

# Target: SpSla1-D1-D2
# Assay: as above
# Method in brief: as §1
row,Binder,SPOT peptide array binding signal intensity
1,TIRRRAPLSLLESHT,5

# Target: SpSla1-D3
# Assay: as above
# Method in brief: as §1
row,Binder,SPOT peptide array binding signal intensity
1,TIRRRAPLSLLESHT,4.5

# From the supplement of paper PMC4466140
